# According to paper PMC7819943, “Rice protein-binding microarrays: a tool to detect cis-acting elements near promoter regions in rice”:
# The full ranking holds about 35,000 sequences; the median of “fluorescence intensity (a.u.)” is about 10,000, and the highest 2% start at about 52,000. The sample as a whole holds a higher share of the highest values than the screen did.
# Target: T1, OsWOX13 (Oryza sativa, UniProt Q5QMM3 1-267)
# T1 sequence: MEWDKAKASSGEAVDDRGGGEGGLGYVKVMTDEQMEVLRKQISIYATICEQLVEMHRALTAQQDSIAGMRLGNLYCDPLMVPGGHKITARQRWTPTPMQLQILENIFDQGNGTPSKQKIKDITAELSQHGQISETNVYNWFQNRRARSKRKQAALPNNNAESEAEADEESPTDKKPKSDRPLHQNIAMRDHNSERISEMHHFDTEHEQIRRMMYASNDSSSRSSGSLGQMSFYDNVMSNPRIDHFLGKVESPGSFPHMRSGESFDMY
# Assay: protein-binding microarray (RPBM); PBS, 2% BSA, 51.3 ng/ul salmon testes DNA, 50 uM zinc acetate, 200 nM TF, 25 C, 1 h; high values mean tight binding
# Conditions: protein: recombinant; tags: N-terminal polyhistidine and DsRed monomer fusion (pET32a); label: CyDye5-dUTP incorporated in the synthesized complementary strand; 3' TTTTT single-stranded linker to array surface; dsDNA, one strand shown
# Procedure, shortened: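 Ni–NTA purification followed expression in E. coli BL21-CodonPlus of transcription factors fused N-terminally to a polyhistidine tag and DsRed. At 200 nM in PBS with 2% BSA, salmon testes DNA and 50 µM zinc acetate, the protein was incubated for 1 h at 25 °C with a custom Agilent array that had been primer-extended with Cy5-dUTP and blocked with 2% BSA. After washing, the array was read on an Axon 4000B scanner. The binding signal is per-feature fluorescence intensity in arbitrary units.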
row,Sequence,binding signal
1,TTGATTGATGTCATTTAAATTATCATTGGTCTTGGTGTATCGGAGTCACCTAGTGCAG,41100 fluorescence intensity (a.u.)
2,TCGGTATTGTGATTGAGGGGTAAGAGTAAGTTTCGGCCACCGGAGTCACCTAGTGCAG,18700 fluorescence intensity (a.u.)
3,TTTTGATTGGCCGAGGAGAAGGCGAAACAGACTGCCACTGCGGAGTCACCTAGTGCAG,53800 fluorescence intensity (a.u.)
4,GATGATGATGAGGAGGATGACCAGGATGGTGGAGACTGGGCGGAGTCACCTAGTGCAG,4950 fluorescence intensity (a.u.)
5,ATCATGGCAAATGATTGAAACTTTGAAGTAACGTTGGTGCCGGAGTCACCTAGTGCAG,38800 fluorescence intensity (a.u.)
6,AGTTTCATTAAATTTAATATTAAACATATTTTGATAATATCGGAGTCACCTAGTGCAG,5680 fluorescence intensity (a.u.)
7,AACTAATTGTTTCTTCAGACTTCTTCAGAGCATTCTCCAGCGGAGTCACCTAGTGCAG,36800 fluorescence intensity (a.u.)
8,GCTTAATTGGTTAGTGGACTAGTATATAGTAGTACTGTATCGGAGTCACCTAGTGCAG,46500 fluorescence intensity (a.u.)
9,TACTAAATTGACTATGGACGATTTAGAGCTCGTAGTTGGCCGGAGTCACCTAGTGCAG,53600 fluorescence intensity (a.u.)
10,TGTAAATATATTATGATTGTAGTATAACTTATATAGTATTCGGAGTCACCTAGTGCAG,10900 fluorescence intensity (a.u.)
11,ATTTAAATGAGATGATTGATGGGGCAATTAGTACTCTAGACGGAGTCACCTAGTGCAG,38600 fluorescence intensity (a.u.)
12,GCTATTAGATTGACTATATATGAATTGGAGCTAGTAGTTGCGGAGTCACCTAGTGCAG,42900 fluorescence intensity (a.u.)
13,TTATACAAATTATACCTGTTAATTATTGTGATTGTTTGGTCGGAGTCACCTAGTGCAG,36800 fluorescence intensity (a.u.)
14,ATTGGTCCATTAGCACGTGATTAATTAAGTATTTGCTATTCGGAGTCACCTAGTGCAG,11200 fluorescence intensity (a.u.)
15,GCTAATTGCAATTTTGGCCGTCCATAAAGAGCTTGCGGCCCGGAGTCACCTAGTGCAG,52900 fluorescence intensity (a.u.)
16,TGTTGCTGTTGATTAGCTCTCACCTAATTTGTTGTGTATGCGGAGTCACCTAGTGCAG,18100 fluorescence intensity (a.u.)
17,TACGCTATACGCAGTAATTGATATATATAATCTTCATGGTCGGAGTCACCTAGTGCAG,8920 fluorescence intensity (a.u.)
18,CATACATATGTAATTTACTTCGATTCGATTAAATTGGCAGCGGAGTCACCTAGTGCAG,7090 fluorescence intensity (a.u.)
19,AAGGTTAATTGGATCCATGCCACGCGAATTGTGGCAAATCCGGAGTCACCTAGTGCAG,22100 fluorescence intensity (a.u.)
20,AGTTTTACAATAAATTTACTGTTATAAATATACATTTAACCGGAGTCACCTAGTGCAG,6140 fluorescence intensity (a.u.)
21,CATGATGATAGTGATAGCAACTCAAGCAATACTAACGCACCGGAGTCACCTAGTGCAG,14700 fluorescence intensity (a.u.)

row,Sequence,binding signal
1,TTGACTTAAATTATAATTTTAAACCATATATTATAATTGGCGGAGTCACCTAGTGCAG,31400 fluorescence intensity (a.u.)
2,ATTAATTACGCGCTAATCGTTGCTCCGTTTTCCGTGCAAACGGAGTCACCTAGTGCAG,11400 fluorescence intensity (a.u.)
3,AATGATGATTGATGGGTCATGGCACAAGGACGCTAAACCGCGGAGTCACCTAGTGCAG,40700 fluorescence intensity (a.u.)
4,TGTGAGTGATCAAATAATTGATCATAATTTTCTATCGATTCGGAGTCACCTAGTGCAG,37500 fluorescence intensity (a.u.)
5,TGGGCCTGATTAACATGTGCTGTAGAATCGTACAACTGTGCGGAGTCACCTAGTGCAG,7530 fluorescence intensity (a.u.)
6,TCATTAACACATAATTAATTAAGTACTCCCTCCGTATTTTCGGAGTCACCTAGTGCAG,20200 fluorescence intensity (a.u.)
7,GACTTGATTTACAGATTTATTGACAGAGTTTTGCTAAGCTCGGAGTCACCTAGTGCAG,56600 fluorescence intensity (a.u.)
8,TGGTATATTAATTATTTCCTTTCCTTCCTTTCCCTTCCGACGGAGTCACCTAGTGCAG,5690 fluorescence intensity (a.u.)
9,AACCAGATTCACCGTGATTAGTTTCACCCTAGTCTAGTCTCGGAGTCACCTAGTGCAG,10800 fluorescence intensity (a.u.)
10,ACATCACTAATTAATGTAATTTAAGTGGCTCATTTGCTCACGGAGTCACCTAGTGCAG,31900 fluorescence intensity (a.u.)
11,AGTAATTATTAATTATTTTCCTATCATTTGATTTATTGTTCGGAGTCACCTAGTGCAG,35700 fluorescence intensity (a.u.)
12,GAACCTTTTGATTGATTCTCGTCCTACACGCTTGAAGGCGCGGAGTCACCTAGTGCAG,38200 fluorescence intensity (a.u.)
13,ACATTAATGATTAGAGACCATATTGTCATCAACTATTGTACGGAGTCACCTAGTGCAG,30800 fluorescence intensity (a.u.)
14,TACAAATAGACTTGAATAAATGTTTATCTATTTTGTGTTGCGGAGTCACCTAGTGCAG,16800 fluorescence intensity (a.u.)
15,TTTCAAATCTCAAATTGAAAGTTTTCAAAATTTTCAAATCCGGAGTCACCTAGTGCAG,3760 fluorescence intensity (a.u.)
16,TCTAATTACTTCATGATTTGATAATTTGGTGTTACAGTAACGGAGTCACCTAGTGCAG,52400 fluorescence intensity (a.u.)
17,AACCCTAGATTGATTTTGCGTGTGCTGCGTGAAGACGGCACGGAGTCACCTAGTGCAG,41400 fluorescence intensity (a.u.)
18,TTAATTAATTGCTAATTACACTAATTAATTTATTGATAGCCGGAGTCACCTAGTGCAG,65200 fluorescence intensity (a.u.)
19,CATAAATTTTCCGTGCCAACTTTGATCATCCGTTTTATTTCGGAGTCACCTAGTGCAG,5660 fluorescence intensity (a.u.)
20,TATGAATGCATTATGATTACTATTTGCTAATCATAAGTGGCGGAGTCACCTAGTGCAG,11000 fluorescence intensity (a.u.)
21,AAGATAGATAGATAGATAGATAGATAGATCGATCGATCATCGGAGTCACCTAGTGCAG,14900 fluorescence intensity (a.u.)
